Screening data: PubChem BioAssay, National Center for Advancing Translational Sciences (NCATS)
This is one part of a sample in which hits are shown more often than they occur.
Pf Dd2 inh = qHTS Primary assay for Inhibitors of Plasmodium falciparum Dd2 growth in vitro | P. falciparum Dd2 growth, SYBR Green, 72 h | Potency, µM (titrated, usually from 28.9 µM), actives largely listed as inhibitors | AID 1347417, 2020 | hit rate 4.3% among 120,000; active means well fitted inhibition curve with a large enough effect; further: nearly all actives have a fitted effect of over 65% in size
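Readout: SYBR Green fluorescence, 485 nm excitation, 535 nm emission, after ~16 h lysis at 37C. Before that, Dd2-infected red cells (2.5% hematocrit) grew 72 h with compound, 29 uM top final concentration.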
Each line names hits and unclear results; the compound was inactive in the other large screens.

CCOc1ccc(C2CC(=O)c3c([nH]c(C(=O)OC4CCC(C)CC4)c3C)C2)cc1 (stereo unspecified)	none
CN(Cc1ccc(F)cc1)c1ccc2ncc(Nc3ccc4c(c3)OCCO4)n2n1	Pf Dd2 inh 5.6µM
COc1ccc(CNC(=O)N2CC[C@@](O)(C3CCC3)[C@H](C)C2)cc1	none
CC(=O)N1C[C@@H]2OCC(=O)N(c3ccccc3)[C@@H]2C1	none
CCNC(=O)CN1CCCC(CNC(=O)c2cccc(C(F)(F)F)c2)C1 (stereo unspecified)	none
CCn1cc(S(=O)(=O)N2CCC3(CC2)CCC(O)(CN(C)C)CC3)cn1	none
COc1ccc(S(=O)(=O)N2CCC3(CC2)CC(N(C)Cc2ccccc2)CCO3)cc1 (stereo unspecified)	Pf Dd2 inh 11µM
CC(=O)Nc1ccc(C(=O)NC2CCN(c3cc(-c4cccs4)[nH]n3)C2)cc1 (stereo unspecified)	none
CN(C)c1ccc(-c2nnnn2[C@H]2CO[C@H]3[C@@H]2OC[C@H]3OC(=O)Nc2ccc(Oc3ccccc3)cc2)cc1	none
CN(C)c1ccc(-c2ccnc(N[C@H]3CO[C@H]4[C@@H]3OC[C@H]4OC(=O)Nc3cccc(C(F)(F)F)c3)n2)cc1	none
CNC(=O)[C@H]1C[C@H](Oc2cccnc2)CN1S(=O)(=O)c1ccc(OC)cc1	none
CS(=O)(=O)Nc1ccc(C2(C(=O)N3CCN(c4ccccn4)CC3)CCCCC2)cc1	none
COc1cc2c(cc1OC)C(CNC(=O)c1ccc(Cl)cc1)N(C(=O)Nc1cccc(F)c1)CC2 (stereo unspecified)	none
CCOc1cc(-c2cc(C(=O)O)c3c(-c4ccccc4)[nH]nc3n2)ccc1O	none
O=C(NCCc1ccccc1)C1CCCN(C2CCN(Cc3ccncc3)CC2)C1 (stereo unspecified)	Pf Dd2 inh 10µM
Cc1cnc(C)c(-c2cc(O)c3c(c2)CN(CC2CNC(=O)O2)CCO3)n1 (stereo unspecified)	none
COc1ccccc1OCCNC(=O)c1cc2n(n1)CC(c1ccc(Cl)cc1)OC2 (stereo unspecified)	none
CCOC(=O)N1CCc2c(sc3c2c(=O)n(-c2ccc(CC)cc2)c(=O)n3Cc2cccc(OC)c2)C1	none
Cn1c(CN2CCN(c3ccc(C#N)cn3)CC2)nnc1C1CC(N)C1 (stereo unspecified)	none
CCN(CC)c1ccc(CN(C(=O)Cc2coc3ccc(C)cc23)C2CCS(=O)(=O)C2)cc1 (stereo unspecified)	Pf Dd2 inh 13µM
O=C(Nc1ccccc1)Nc1cccc(-c2nnc3n2CCCC3)c1	none
CN(C)Cc1cn2c(=O)n(C)cc(-c3ccc(O)c(F)c3)c2n1	none
COCc1nc(CCNC(=O)c2ccc(OC)nc2)no1	none
COc1ccccc1Nc1c2c(nc3ccc(NC(=O)c4ccccc4F)cc13)CCCC2	Pf Dd2 inh 3.55µM
O=S(=O)(N[C@H]1[C@H](O)[C@H](O)C[C@@H]1c1ccc(C(F)(F)F)nc1)c1ccc(Cl)cc1	none
COC(=O)c1sc(-c2ccccc2)cc1NC(=O)c1cccc(Cl)c1	none
CCCNC(=O)N1CCCC(c2nc(-c3cccnc3)no2)CCNC(=O)CC1 (stereo unspecified)	none
CC1(C)[C@H](Cc2cc(-c3ccc(F)cc3)on2)C[C@@H]1NC1CCC1	Pf Dd2 inh 11µM
O=C1[C@@H]2C[C@@H](CN2Cc2cccc(Cl)c2)Oc2ccccc2N1CC1CC1	none
COCC1CN(C(C)=O)CC12CCN(Cc1cccc(OC)n1)CC2 (stereo unspecified)	none
CC1CCC2(CC1)OCC(C(=O)NCc1ccccc1)N2C(=O)c1ccc(Cl)c(Cl)c1 (stereo unspecified)	Pf Dd2 inh 8.9µM
CCc1noc(-c2cccn3c(CNC(=O)COc4ccc(F)cc4)nnc23)n1	Pf Dd2 inh 0.71µM
COCc1cc(C[C@@H]2C[C@H](NC3CCOCC3)C2(C)C)no1	none
CN1CCN(Cc2ccc(Nc3cnc4ccc(N5CCOCC5)nn34)cc2)CC1	none
CN(CCO)C[C@@H]1CN(C(=O)c2ccc3c(c2)CCC3)C[C@@H]1CO	none
Cc1nn(-c2ccc(C(C)C)cc2)c(C)c1[C@@H]1C=C[C@@H](NCc2cccc(C#N)c2)C1	Pf Dd2 inh 4.5µM
Cc1nc(N2CCC(NC(=O)CNC(=O)c3ccccc3)CC2)cc(C(F)(F)F)n1	none
COCCOC1CCOC2(CCN(C(=O)c3nn(C)c4ccccc34)CC2)C1 (stereo unspecified)	Pf Dd2 inh 5.6µM
COc1cc(=O)n2c(c1C(=O)Nc1cccc(SC)c1)CCCC2	none
COc1cc(Cl)ccc1C(=O)N1CCC2(CC1)NC(=O)N(c1ccccc1)N2	none
Cc1ccc(-c2nc(S(=O)(=O)c3ccc(C)cc3)c(N3CCN(c4ccccc4)CC3)o2)cc1	none
O=C(NCC1CC1)c1cccc(OC2CN(Cc3cccc(F)c3F)C2)c1	none
Clc1ccccc1Nc1cnc2ccc(N3CCOCC3)nn12	none
COc1ccccc1N1CCN(C(=O)Cn2cnc3sc(C)c(S(=O)(=O)N4CCC(C)CC4)c3c2=O)CC1	none
O=C(NCCc1ccccc1)N(C1CCOCC1)C1CCN(Cc2ccccc2)CC1	Pf Dd2 inh 5.62µM
CCn1nc(CC(C)C)cc1C(=O)N1CCC2(CC1)CNC(=O)O2	none
O=C1COCCN1C1CCN(S(=O)(=O)c2cccc(C(F)(F)F)c2)CC1	none
Cc1cc(F)ccc1NC(=O)c1cc2n(n1)CC(c1ccc(Br)cc1)OC2 (stereo unspecified)	none
COc1ccc(C)cc1NC(=O)CSc1ccc(-c2ccccn2)nn1	Pf Dd2 inh 8.9µM
Cc1ccccc1N1CCN(C(=O)c2cc3cn(C4CC4)cc3s2)CC1	none
CN(C)c1ccc(CN[C@H]2C[C@H]3C(=O)NC[C@@H](CCC(=O)NCc4ccccc4)N3C2)cc1	none
O=C(NC1CCc2n[nH]c(=O)n2CC1)c1ccoc1 (stereo unspecified)	none
COc1ccccc1CNc1nc2ccccc2c2nc(-c3cccc(C)c3)nn12	none
CC1=C[C@@H](CN2CCC(O)CC2)[C@H](C(C)C)C[C@H]1Cc1nnc(C)o1	none
O=C(C[C@@H]1CCNC[C@@H]1Cc1cc(CN2CCOCC2)on1)N1CCN(c2ccccc2)CC1	none
COc1ccccc1C(=O)N1CC(Oc2ccc(F)cc2C)C1	none
Cc1ccc(Cl)cc1N1CCN(C(=O)c2cnn(-c3ccc(Cl)cc3)c2C2CCNCC2)CC1	Pf Dd2 inh 10µM
Cn1c(CCNC(=O)C2CCCN(C(=O)c3ccccc3)CCC(=O)NCC2)nc2ccccc21 (stereo unspecified)	none
COC(=O)CNC(=O)c1nc(-c2ccc(Cl)nc2)c2cnccn12	none
Cc1cc2nc3n(c(=O)c2n1CC(=O)Nc1ccc(Cl)cc1)CCCCC3	none
CC(C)n1cnnc1-c1nn(C)c2c1CN(C(=O)Cc1c[nH]c3ccccc13)CC2	Pf Dd2 inh 8.9µM
O=C1CCCCC(C(=O)NCCc2ccncc2)N1 (stereo unspecified)	none
CCn1cc(S(=O)(=O)c2ccccc2)c(=O)c2cc(F)c(N3CCN(c4ccccc4)CC3)cc21	Pf Dd2 inh 3.2µM
COc1ccc(-c2nc(C)nc3c2CN(C(=O)c2ccc(C)cc2)CC3)cc1	none
O=C(Nc1cccc(Cl)c1)[C@@H]1C[C@@H](c2ccc(F)cc2)N([S+](=O)([O-])c2ccccc2)C1	none
COCCO[C@H]1C(=O)N(C2CCN(Cc3cccc(OC)n3)CC2)[C@H]1c1ccncc1	none
COC1CCOC2(CCN(S(=O)(=O)c3ccccc3)CC2)C1 (stereo unspecified)	none
